# Measured values published in PubChem BioAssay AID1159580 (chemical genetic matrix, 2015).
# Screen size: about 5,500 compounds; about 2,000 (36%) were called active. Not shown: some 18% with an inconclusive outcome. Some of the results follow. Values without a mark were called inactive. Cut-off read from the data, not from the text of the source: active = normalized growth mostly below about 0.91 (no sharp cut-off); inconclusive = no clear call, values can overlap the other calls; inactive = mostly above about 0.92.
# Test: chemical genetic growth profiling, strain panel (AID 1159580);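 note: tested at 20 µM; growth read once vehicle control cultures reached saturation at 30 °C; 1 = growth at the plate median or of vehicle wells; lower values mean less growth of the strain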
# Conditions: S. cerevisiae deletion strains, growth OD
smiles,measurement,setting,value
COc1ccc(Oc2cc(C)nc3ccccc23)cc1,normalized growth,"locus YAL013W, strain DEP1, hits give low values",1.01
same,normalized growth,"locus YBR229C, strain ROT2, hits give low values",1
same,normalized growth,"locus YDL101C, strain DUN1, hits give low values",1.02
same,normalized growth,"locus YDL134C, strain PPH21, hits give low values",0.989
same,normalized growth,"locus YDR150W, strain NUM1, hits give low values",1.02
same,normalized growth,"locus YEL061C, strain CIN8, hits give low values",0.884 (active)
same,normalized growth,"locus YGR078C, strain PAC10, hits give low values",1.01
same,normalized growth,"locus YHR030C, strain SLT2, hits give low values",0.269 (active)
same,normalized growth,"locus YHR087W, strain rtc3, hits give low values",0.999
same,normalized growth,"locus YJR043C, strain POL32, hits give low values",1
same,normalized growth,"locus YJR075W, strain HOC1, hits give low values",1.02
same,normalized growth,"locus YKL190W, strain CNB1, hits give low values",0.906 (active)
same,normalized growth,"locus YLR039C, strain RIC1, hits give low values",0.606 (active)
same,normalized growth,"locus YLR058C, strain SHM2 (second series), hits give low values",1
same,normalized growth,"locus YLR085C, strain ARP6, hits give low values",0.527 (active)
same,normalized growth,"locus YLR262C, strain YPT6, hits give low values",0.701 (active)
same,normalized growth,"locus YML094W, strain GIM5, hits give low values",0.941
same,normalized growth,"locus YMR219W, strain ESC1, hits give low values",1.01
same,normalized growth,"locus YMR263W, strain SAP30, hits give low values",1.02
same,normalized growth,"locus YNL153C, strain GIM3, hits give low values",0.991
same,normalized growth,"locus YNL298W, strain CLA4 (second series), hits give low values",0.876
same,normalized growth,"locus YNL322C, strain KRE1, hits give low values",1.01
same,normalized growth,"locus YNR030W, strain Alg12, hits give low values",0.967
same,normalized growth,"locus YPL055C, strain LGE1, hits give low values",1.02
same,normalized growth,"locus YPL241C, strain CIN2, hits give low values",0.845 (active)
same,normalized growth,"locus YPR135W, strain CTF4, hits give low values",0.397 (active)
